From the supplement of paper PMC6555819

Assays:
Experiment in all cases: PBM binding z-score (relative to random genomic background probes); higher = stronger binding; sequences stand for … in GC…GCGATTGACAGCGTAGAATGAAGG
[1] = test system: FXR:RXRa (NR concentration 270 nM, RXRa partner concentration 90 nM)
Outline: (§1)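 The probes on custom Agilent 4×180K protein-binding microarrays were double-stranded, with 34-nt variable regions bearing direct-repeat seeds, single-nucleotide variants, half-site ablations and random human genomic background sequences. Incubation lasted 1 h with ligand-free nuclear receptor dimers in PBS pH 7.4, 2% milk, 0.02% Triton X-100, 1 mM DTT, 0.2 mg/mL BSA and 0.4 mg/ml salmon testes DNA. Antibodies against each partner (one per run) detected bound dimers, and fluorescence scans were regression-normalized. Binding z-scores take the random background probes as reference.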

[2] = test system: LXRa:RXRa (NR concentration 270 nM, RXRa partner concentration 90 nM)
Outline: as §1

[3] = test system: LXRa homodimer (NR concentration 270 nM)
Outline: as §1

[4] = test system: LXRb:RXRa (NR concentration 270 nM, RXRa partner concentration 90 nM)
Outline: as §1

[5] = test system: LXRb homodimer (NR concentration 270 nM)
Outline: as §1

[6] = test system: PPARa:RXRa (NR concentration 270 nM, RXRa partner concentration 90 nM)
Outline: as §1

[7] = test system: PPARg:RXRa (NR concentration 180 nM, RXRa partner concentration 90 nM)
Outline: as §1

[8] = test system: PPARg:RXRa 270nM:90nM, anti-RXR (NR concentration 270 nM, RXRa partner concentration 90 nM)
Outline: as §1

[9] = test system: PPARg:RXRa 30nM:10nM, anti-RXR (NR concentration 30 nM, RXRa partner concentration 10 nM)
Outline: as §1

[10] = test system: PPARg:RXRa 90nM:30nM, anti-RXR (NR concentration 90 nM, RXRa partner concentration 30 nM)
Outline: as §1

Sequence	PBM binding z-score [1]	PBM binding z-score [2]	PBM binding z-score [3]	PBM binding z-score [4]	PBM binding z-score [5]	PBM binding z-score [6]	PBM binding z-score [7]	PBM binding z-score [8]	PBM binding z-score [9]	PBM binding z-score [10]
TAGCCTAGGTCATGCGCCAGTATACCACGCGAAC	4.17	3.31	0.602	2.61	0.0918	3.83	2.77	3.08	0.794	1.89
CGAACTAGGTCATCCAGGACATTGAATACATTGA	4.43	2.87	1.02	2.52	0.159	5.11	7.97	6.57	4.02	5.68
ACTATTAGTTGACTTAGCGCAACCGATACGACGC	-0.246	-0.156	0.033	-0.0894	0.667	-0.285	0.811	0.137	0.148	0.0233
TCATATAGGAAATACAGGTGAAAGTCGGCATCTA	1.36	1.32	0.335	1.27	0.00276	1.6	1.1	2.77	4.7	3.66
AGAATCAGGTTATACGTAGATCAGGGAAGAAAGT	0.826	0.893	0.313	0.875	0.265	1.63	1.11	1.38	0.762	0.859
CCTAGCAGGCCAATCTGGGTCGCTCAAGGCTTGA	0.866	0.838	-0.942	0.983	-1.1	2.39	0.206	0.917	-0.999	0.104
TCTATTACTTGAAGGGCAACCGACGAGTCCGTTT	0.851	1.02	0.425	1.19	0.925	1.48	0.388	2.11	3.96	3.26
GCTTATGGGTCAAAGGTTATAGCATGAATAGAAT	6.45	5.27	0.469	5.46	0.477	6.76	11.9	10.1	10.2	11
GCTGCTAGGTCAGGTTGGTCACCTAACGGGTACG	1.01	0.907	-0.299	0.43	-0.281	1.56	0.627	1.15	-0.264	0.22
CCTAGCAGGCCAGTGTCACTCAAGCATTTCGCTT	-0.361	-0.253	-0.614	-0.187	-0.597	-0.0659	-0.338	-0.0615	-0.773	-0.752
GCGACTGGGGCAAAGCAGGTTACCGTAAGGTTGG	-0.0896	0.23	-0.658	0.135	-1.45	1.51	0.866	1.45	-0.363	0.645
GCAGACAGGTGAAAGGCAGGTAACTCAGGGTGGC	0.0647	0.0817	-0.103	-0.00398	-0.276	0.899	0.826	0.901	-0.278	0.391
CGAACGAGGGCATGAGTTAATAGCAAATGCCGAT	0.396	0.206	-0.633	0.117	-0.921	1.49	1.64	1.98	0.666	1.58
CCTTACGGGTCACTGACAGGTTATAGTATTTGGA	5.25	4.01	0.456	3.4	0.163	4.95	4.75	4.34	1.8	2.96
AGTCTAAGTTCACTAGGTAACGTAAGATTCAGCT	2.84	3.02	0.822	1.84	0.221	3.63	2.98	3.85	1.57	3.02
CAAACTAGGTCACCGGAAGGTGAAAGTCCGCATG	4.95	3.97	0.466	3.14	0.0268	5.42	9.29	7.34	5.78	7.31
TTACCAAGGTGAAAGATCGTTGATGCACGCCTTG	0.552	0.392	-0.574	0.286	-0.696	2.36	2.97	3.92	2.25	3.77
CCTACTGGGCCACGAAACGTCATTGATTCAGTGA	-0.574	-0.675	-0.582	-0.896	-0.886	0.486	1.59	1.19	-0.214	0.157
ATCTTTAGGTAAAGTTCAGTGAAAGATCGATAGA	0.994	1.72	1.25	1.18	0.781	1.87	2.25	3.13	1.43	2.95
TCATATAGGTACTACAGGTGAAAGTCGGCATCTA	0.842	1.92	0.924	1.03	0.0353	1.4	0.768	2.18	3.93	2.89
CCTTACGGGTCACTCCAGATTATAGCATCGGAGT	4.83	4.8	-0.0778	2.91	0.399	4.41	3.39	3.43	0.931	2.35
CTAACTAGGTCAAAGGTCAAAGTCGAGCCAACCA	8.53	7.32	5.19	7.21	2.96	7.74	14	11.2	13.1	13.2
ATCTCTAGGTAAAGACAGTTCAGTGAATGCAAAT	0.377	2.43	0.934	0.745	0.542	0.628	0.336	0.491	0.147	0.518
ATCTCTAGGTAACCTAGTTCAGTGAATGCCGAAC	0.745	1.07	0.16	1.26	0.421	2.24	1.69	1.42	0.221	0.568

Sequence	PBM binding z-score [1]	PBM binding z-score [2]	PBM binding z-score [3]	PBM binding z-score [4]	PBM binding z-score [5]	PBM binding z-score [6]	PBM binding z-score [7]	PBM binding z-score [8]	PBM binding z-score [9]	PBM binding z-score [10]
GCGACTGGGGCAAAGCAGGTAACCATAAGGTTGG	-0.15	-0.576	-0.622	-0.339	-0.997	0.96	1.1	1.08	-0.433	0.285
CGTCCAAGGTCAGGGAGGTCAGTGAATGCCGAGT	6.32	5.28	2.42	4.43	0.00503	5.2	4.29	4.63	0.9	3.13
CGTCAAAGTTCAAGGTAACGTAACAGAAAGCAGC	6.65	5.73	2.59	3.46	1.01	4.81	4.45	5.18	2.02	3.97
ATATGTAGGTTAGCTGGGGTCATTCTGACTAGGC	4.61	5.75	3.4	4.86	1.32	5.07	5.36	5.24	2.82	4.48
CAGCCCAGGTCAGGGCCAGTATAGGAGGAACGTT	2.46	1.34	-0.516	1.01	-0.951	2.27	0.962	0.716	-0.353	0.469
CCAGACAGGTGAGAAGGTAACCCAGCCTCGATTA	0.179	0.277	-0.0873	0.148	0.023	0.739	0.689	0.473	-0.12	0.118
TCATATAGGTACAGGTGAAAGTCGAACGATATGA	0.652	0.533	-0.0804	0.777	-0.304	1.62	1.23	2.41	3.76	2.76
AGAACGAGGGCAATGAGTTAATAGCACGGGTGGC	0.223	0.22	-0.363	-0.11	-0.589	1.34	1.56	1.23	-0.12	0.528
CCTTACGGGTCACTGACAGGTTAGAGCATTTGGA	5.51	3.9	0.227	3.04	-0.348	5.19	4.35	4.64	1.58	3.02
CGAACTAGGCCATTGACAGGACAGTGAATAGTAA	-0.28	-0.21	0.0668	-0.366	-0.825	1.53	2.02	1.77	0.274	0.972
TCGAGTAGGTTAGGGTCATTCAGAATGGCGTCGA	4.57	3.41	0.537	3.62	-0.146	4.66	3.15	4.16	2.2	3.52
TCTATTAGTTGGTTAGGGCAACCGAAACAGCGGA	0.675	0.576	0.522	0.534	1.35	0.448	-0.169	1.55	3.59	2.57
TCTCGGAGGACACTAAGGTCAGAGCTTTCCAGAG	1.87	1.63	0.625	1.5	-0.615	2.32	0.459	1.84	2.1	1.81
TCTATTAGTTAAAGGGCAACCGACGAGTCCGTTT	0.559	1.45	0.826	1.12	0.427	1.87	1.12	3.36	3.9	3.45
AGAATGAGGTTAAGATCAAGGAAACAGAATACAT	1.93	1.78	0.0429	1.71	-0.221	3.67	2.49	2.3	0.939	1.76
GCTAGTTGGTCAGTGAAAGGTCACACACCGGTCG	3.55	4.39	4.49	3.7	0.467	4.43	4.64	5.57	3.93	5.67
CCTAGTTGGTAAGGAGGTCACACACCGGATATGA	3.14	3.17	1.87	3.13	0.74	4.19	3.16	3.39	1.34	2.68
GCAGGCAGGTGAAACGCAGGTAACTCAGGGTGGC	0.782	0.881	-0.513	-0.67	-0.423	0.341	0.206	-0.46	-0.909	-0.6
CGACCTAGGTCATCCAGGACAGTGAATACATTGA	5.2	3.44	0.586	2.78	0.0681	4.33	3.93	3.43	1.07	2.59
CAAACTAGGTCAGCGGAAGGTCAAAGTCCGCATG	4.7	5.1	3.95	4.3	0.622	5.61	7.65	6.54	4.12	6.37
CGAACTAGGTCAGAACAAGACAGTGAAGGATGAT	0.848	0.591	-0.0962	0.588	-0.311	3.32	5.7	4.3	2.01	3.41
GCATATAGGTAATACTAGGTGAAAGTCCGATTGT	0.715	2.49	0.179	0.49	-0.275	2.06	2.22	2.48	1.09	2.43
CCGACTGGGGCAGTAAGGTTACCATACCATCCGG	0.252	-0.0103	-0.54	-0.134	-0.789	1.16	1.03	1.17	-0.0768	0.343
ACTACTAGTTGAGACGAGGGCAACCGATAGGTTG	0.166	-0.245	-0.365	-0.0617	-0.193	0.173	0.721	0.0309	-0.149	-0.0878
